{"source": "paper PMC4336329", "about": "(PLoS ONE, 2015)", "note": "About 14,000 (4.5%) of roughly 310,000 compounds showed an effect of 50% or more. Effects have a minus sign here. This excerpt belongs to a sample that is enriched for strong results.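 Also: peak tail current of the secondary pulse compared with the same well before compound.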"}
{"molecular_target": "human ether-à-go-go-related gene (hERG) potassium channel (human, UniProt Q12809)", "sequence (Q12809 whole entry, looked up)": "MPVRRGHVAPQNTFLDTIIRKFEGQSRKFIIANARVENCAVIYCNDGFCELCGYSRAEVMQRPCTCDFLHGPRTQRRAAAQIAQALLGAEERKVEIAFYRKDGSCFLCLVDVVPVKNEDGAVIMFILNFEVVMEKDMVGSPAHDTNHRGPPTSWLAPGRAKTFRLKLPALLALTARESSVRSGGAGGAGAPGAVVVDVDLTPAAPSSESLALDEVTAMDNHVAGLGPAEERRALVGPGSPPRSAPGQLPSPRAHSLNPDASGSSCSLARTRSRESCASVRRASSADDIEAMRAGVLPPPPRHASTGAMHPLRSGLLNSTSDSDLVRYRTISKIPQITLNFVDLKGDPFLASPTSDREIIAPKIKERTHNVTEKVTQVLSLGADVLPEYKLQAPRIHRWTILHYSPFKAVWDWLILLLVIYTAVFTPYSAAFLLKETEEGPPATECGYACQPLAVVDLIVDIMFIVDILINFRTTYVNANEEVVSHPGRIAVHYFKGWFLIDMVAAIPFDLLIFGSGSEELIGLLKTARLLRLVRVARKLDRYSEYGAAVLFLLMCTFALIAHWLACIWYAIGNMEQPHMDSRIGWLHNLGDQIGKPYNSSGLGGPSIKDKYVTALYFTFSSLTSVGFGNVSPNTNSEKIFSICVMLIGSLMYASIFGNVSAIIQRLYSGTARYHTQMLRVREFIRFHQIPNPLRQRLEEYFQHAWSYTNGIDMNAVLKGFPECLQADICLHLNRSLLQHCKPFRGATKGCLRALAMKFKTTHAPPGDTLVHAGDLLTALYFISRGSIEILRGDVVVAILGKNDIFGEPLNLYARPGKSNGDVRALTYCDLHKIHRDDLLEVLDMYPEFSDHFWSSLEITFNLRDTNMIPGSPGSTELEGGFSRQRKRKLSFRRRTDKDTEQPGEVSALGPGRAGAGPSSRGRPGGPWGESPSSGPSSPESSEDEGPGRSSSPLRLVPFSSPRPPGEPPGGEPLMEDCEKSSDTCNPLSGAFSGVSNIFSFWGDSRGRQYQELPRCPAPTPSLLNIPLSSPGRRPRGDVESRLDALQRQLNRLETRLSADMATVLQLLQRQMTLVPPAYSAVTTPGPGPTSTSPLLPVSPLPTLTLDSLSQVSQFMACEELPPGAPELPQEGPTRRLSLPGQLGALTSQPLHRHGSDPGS", "experiment": "primary screen, population patch clamp on CHO cells stably expressing hERG; higher = less effect of the substance", "units": {"hERG current change (%, negative = inhibition) at 10uM": "%"}}
{"smiles": "CCOc1ccc(Nc2cc(C)nc3c(C)cccc23)cc1", "hERG current change (%, negative = inhibition) at 10uM": -45.6}
{"smiles": "CN(Cc1ccc(C(F)(F)F)cc1)C(=O)C1CCC(=O)N(C2CC2)C1", "note": "(stereo not shown)", "hERG current change (%, negative = inhibition) at 10uM": -51.7}
{"smiles": "COc1cc2cc(CN(Cc3cccnc3)C(=O)Nc3ccccc3)c(=O)[nH]c2cc1OC", "hERG current change (%, negative = inhibition) at 10uM": -21.8}
{"smiles": "O=C(/C=C/c1ccc2c(c1)OCO2)c1cccnc1", "hERG current change (%, negative = inhibition) at 10uM": -27.8}
{"smiles": "Cc1ccc(-c2csc(N(CCCN3CCOCC3)C(=O)c3ccco3)n2)cc1.Cl", "hERG current change (%, negative = inhibition) at 10uM": -19.1}
{"smiles": "O=C(Nc1cccc(-c2cccc(F)c2)c1)C1CCN(Cc2ccc(CO)o2)CC1", "hERG current change (%, negative = inhibition) at 10uM": -70.3}
{"smiles": "COc1cc(/C=N/n2cnnc2)ccc1OCc1ccccc1", "hERG current change (%, negative = inhibition) at 10uM": 6.55}
{"smiles": "COc1cccc(CNC(=O)CCC2CCCN(c3cc(C)nc(N)n3)C2)c1", "note": "(stereo not shown)", "hERG current change (%, negative = inhibition) at 10uM": -63.5}
{"smiles": "Cc1ccc(S(=O)(=O)NNC(=O)C2CCCCC2)cc1", "hERG current change (%, negative = inhibition) at 10uM": 9.57}
{"smiles": "O=C1[C@H]2[C@@H](C(=O)N1c1cccc3ccccc13)C1(C(=O)c3ccccc3C1=O)N1CCC[C@@H]21", "hERG current change (%, negative = inhibition) at 10uM": -69}
{"smiles": "CCOC(=O)N1CCN(c2ccc(C(F)(F)F)cn2)CC1", "hERG current change (%, negative = inhibition) at 10uM": -4.3}
{"smiles": "O=C(CN(Cc1ccc(F)cc1)C(=O)CCC(=O)Nc1ccccn1)NCCc1ccccc1", "hERG current change (%, negative = inhibition) at 10uM": -15.7}
{"smiles": "O=C(COc1ccc2c(c1)oc(=O)c1ccccc12)NCCN1CCOCC1", "hERG current change (%, negative = inhibition) at 10uM": -11}
{"smiles": "Cc1cc(=O)oc2cc(OCC(=O)c3ccccc3)ccc12", "hERG current change (%, negative = inhibition) at 10uM": 10.9}
{"smiles": "O=C(NCCCn1ccnc1)C(Cc1ccc([N+](=O)[O-])cc1)N1C(=O)c2ccccc2C1=O", "note": "(stereo not shown)", "hERG current change (%, negative = inhibition) at 10uM": -62.3}
{"smiles": "COc1ccc([C@H]2CC(=O)C=C(c3ccc(OC)nc3)C2)cc1", "hERG current change (%, negative = inhibition) at 10uM": 14.2}
{"smiles": "Oc1ccccc1-c1nc(NC2CCCC2)c2ccccc2n1", "hERG current change (%, negative = inhibition) at 10uM": 17.8}
{"smiles": "CCCS(=O)(=O)N1CCC(C(=O)NCCc2ccccc2)CC1", "hERG current change (%, negative = inhibition) at 10uM": 1.42}
{"smiles": "Cc1ccc(S(=O)(=O)CCC(=O)OCC(=O)NCc2ccc(Cl)cc2)cc1", "hERG current change (%, negative = inhibition) at 10uM": 36.8}
{"smiles": "CN1CCN(C(=O)C2=C[C@@H](c3ccccc3)C[C@@H](OCCCCO)O2)CC1", "hERG current change (%, negative = inhibition) at 10uM": -6.11}
{"smiles": "CC(=O)N1CCOc2ccc(S(=O)(=O)N3CCC(C)CC3)cc21", "hERG current change (%, negative = inhibition) at 10uM": 6.53}
{"smiles": "O=C(CCl)N1CCN2C(=O)c3ccccc3C12c1ccc(Cl)cc1", "note": "(stereo not shown)", "hERG current change (%, negative = inhibition) at 10uM": -1.56}
{"smiles": "COc1ccc2oc(C(=O)OCC(=O)N3CC(C)OC(C)C3)c(C)c2c1", "note": "(stereo not shown)", "hERG current change (%, negative = inhibition) at 10uM": -0.998}
{"smiles": "CC(=O)c1cccc(NC(=O)C(C)OC(=O)c2cc(=O)[nH]c3ccccc23)c1", "note": "(stereo not shown)", "hERG current change (%, negative = inhibition) at 10uM": -0.987}
{"smiles": "COc1ccc(C(CNC(=O)c2ccc(OCc3ccccc3)cc2)N2CCOCC2)cc1", "note": "(stereo not shown)", "hERG current change (%, negative = inhibition) at 10uM": -18.1}
{"smiles": "COc1cc(C(=O)Nc2nccs2)cc(OC)c1OC", "hERG current change (%, negative = inhibition) at 10uM": 3.55}
{"smiles": "O=C(NCCc1cn2ccccc2n1)c1cc(COc2c(F)cccc2F)on1", "hERG current change (%, negative = inhibition) at 10uM": -64.9}
{"smiles": "COc1ccc([N+](=O)[O-])cc1NC(=O)C(C)OC(=O)c1ccccn1", "note": "(stereo not shown)", "hERG current change (%, negative = inhibition) at 10uM": -7.61}
{"smiles": "CC(=O)N1CCN(C(=O)CNC(=O)c2ccc(Br)o2)CC1", "hERG current change (%, negative = inhibition) at 10uM": 22.2}
{"smiles": "COC(=O)COc1ccc2c(-c3ccc(OC)cc3)cc(=O)oc2c1", "hERG current change (%, negative = inhibition) at 10uM": -39.2}
{"smiles": "COP(=O)(OC)C(NS(=O)(=O)c1ccccc1)C(Cl)(Cl)Cl", "note": "(stereo not shown)", "hERG current change (%, negative = inhibition) at 10uM": 23.8}
{"smiles": "Oc1ccc(N=Nc2ccc3c(c2)OCCO3)c(O)c1", "hERG current change (%, negative = inhibition) at 10uM": 22.6}
{"smiles": "Cc1ccc(-c2csc3nc[nH]c(=S)c23)cc1C", "hERG current change (%, negative = inhibition) at 10uM": 27.5}
{"smiles": "Cc1cc(C)cc(OCC(=O)Nc2ccc(N3CCN(C(=O)c4ccco4)CC3)cc2)c1", "hERG current change (%, negative = inhibition) at 10uM": -45.8}
{"smiles": "Cc1ccn2cc(CCNC(=O)c3ccc(Br)o3)nc2c1", "hERG current change (%, negative = inhibition) at 10uM": -57.5}
{"smiles": "CCCCN(CCCC)CCNC(=O)CN1C(=O)COc2ccc(S(=O)(=O)N3CCC(C)CC3)cc21", "hERG current change (%, negative = inhibition) at 10uM": -66.5}
{"smiles": "Cc1cccc(-n2ccnc2CN2CCN(C(C)C)C(CCO)C2)c1", "note": "(stereo not shown)", "hERG current change (%, negative = inhibition) at 10uM": -12.3}
{"smiles": "Cc1ccc(S(=O)(=O)Nc2cc(C(=O)N3CCOCC3)ccc2N2CCCCC2)cc1", "hERG current change (%, negative = inhibition) at 10uM": -20.5}
{"smiles": "Cc1nc2ccccc2c(=O)n1-c1ccc(NS(=O)(=O)c2ccccc2)cc1", "hERG current change (%, negative = inhibition) at 10uM": -26.5}
{"smiles": "O=C(CSc1ncnc2sc3c(c12)CCCC3)c1ccco1", "hERG current change (%, negative = inhibition) at 10uM": 6.66}
{"smiles": "CCOC(=O)N1CCN(c2c(N3CCN(c4cc(C)ccc4C)CC3)c(=O)c2=O)CC1", "hERG current change (%, negative = inhibition) at 10uM": -15.1}
{"smiles": "Cc1cc(C)nc(SC2CCOC2=O)n1", "note": "(stereo not shown)", "hERG current change (%, negative = inhibition) at 10uM": 0.669}
{"smiles": "CS(=O)(=O)Nc1ccc(C2=NN(S(=O)(=O)c3ccccc3)C(c3cccs3)C2)cc1", "note": "(stereo not shown)", "hERG current change (%, negative = inhibition) at 10uM": -70.3}
